PubChem BioAssay AID1159580 (chemical genetic matrix, 2015)
Out of some 5,500 compounds screened, about 2,000 (36%) were called active. Not shown: some 18% with an inconclusive outcome. Cut-off read from the data, not from the text of the source: active = normalized growth mostly below about 0.91 (no sharp cut-off); inconclusive = no clear call, values can overlap the other calls; inactive = mostly above about 0.92. Some of the results follow.

Experiment: chemical genetic growth profiling, strain panel (AID 1159580);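 note: tested at 20 µM; growth read once vehicle control cultures reached saturation at 30 °C; 1 = growth at the plate median or of vehicle wells; lower values mean less growth of the strain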
Settings: growth OD

Measured: normalized growth

CC[C@@H]1[C@@H](O)N2C3C[C@H]1C1C(O)[C@]4(C[C@@H]12)c1ccccc1N(C)[C@@H]34 (some centres not stated)
inactive: S. cerevisiae deletion strains, locus YJR075W, strain HOC1, active compounds read low 0.986 | S. cerevisiae deletion strains, locus YKL009W, strain mrt4, active compounds read low 1.02 | S. cerevisiae deletion strains, locus YKL068W, active compounds read low 0.987 | S. cerevisiae deletion strains, locus YKL085W, strain MDH1 (second series), active compounds read low 0.997 | S. cerevisiae deletion strains, locus YKL085W, strain MDH1, active compounds read low 0.997 | S. cerevisiae deletion strains, locus YKL160W, strain elf1, active compounds read low 1 | S. cerevisiae deletion strains, locus YKL190W, strain CNB1, active compounds read low 0.989 | S. cerevisiae deletion strains, locus YKR001C, strain vps1, active compounds read low 0.965 | S. cerevisiae deletion strains, locus YKR026C, strain gcn3, active compounds read low 1.02 | S. cerevisiae deletion strains, locus YKR091W, strain srl3, active compounds read low 1.03 | S. cerevisiae deletion strains, locus YLL001W, strain dnm1, active compounds read low 1.02 | S. cerevisiae deletion strains, locus YLL026W, active compounds read low 1 | S. cerevisiae deletion strains, locus YLL041C, strain sdh2, active compounds read low 1.05 | S. cerevisiae deletion strains, locus YLR027C, strain aat2, active compounds read low 1.02 | S. cerevisiae deletion strains, locus YLR039C, strain RIC1, active compounds read low 0.985 | S. cerevisiae deletion strains, locus YLR058C, strain SHM2, active compounds read low 0.992 | S. cerevisiae deletion strains, locus YLR102C, strain apc9, active compounds read low 0.973 | S. cerevisiae deletion strains, locus YLR113W, strain HOG1, active compounds read low 0.996 | S. cerevisiae deletion strains, locus YLR221C, strain rsa3, active compounds read low 1.01 | S. cerevisiae deletion strains, locus YLR258W, strain gsy2, active compounds read low 1.03 | S. cerevisiae deletion strains, locus YLR262C, strain YPT6 (second series), active compounds read low 1.01 | S. cerevisiae deletion strains, locus YLR262C, strain YPT6, active compounds read low 0.984 | S. cerevisiae deletion strains, locus YLR268W, strain sec22, active compounds read low 0.935 | S. cerevisiae deletion strains, locus YLR320W, strain mms22, active compounds read low 1.01 | S. cerevisiae deletion strains, locus YLR330W, strain CHS5, active compounds read low 0.994 | S. cerevisiae deletion strains, locus YLR342W, strain FKS1 (second series), active compounds read low 1.01 | S. cerevisiae deletion strains, locus YLR342W, strain FKS1, active compounds read low 1.01 | S. cerevisiae deletion strains, locus YLR357W, strain rsc2, active compounds read low 1.09 | S. cerevisiae deletion strains, locus YLR370C, strain arc18, active compounds read low 1.03 | S. cerevisiae deletion strains, locus YLR371W, strain rom2, active compounds read low 0.975 | S. cerevisiae deletion strains, locus YLR384C, strain iki3, active compounds read low 1.03 | S. cerevisiae deletion strains, locus YLR418C, strain cdc73, active compounds read low 0.961 | S. cerevisiae deletion strains, locus YML016C, strain PPZ1, active compounds read low 0.992 | S. cerevisiae deletion strains, locus YML032C, strain rad52, active compounds read low 0.954 | S. cerevisiae deletion strains, locus YML120C, strain ndi1, active compounds read low 1.02 | S. cerevisiae deletion strains, locus YML124C, strain tub3, active compounds read low 0.982 | S. cerevisiae deletion strains, locus YMR058W, strain fet3, active compounds read low 1.01 | S. cerevisiae deletion strains, locus YMR078C, strain ctf18, active compounds read low 0.958 | S. cerevisiae deletion strains, locus YMR125W, strain sto1, active compounds read low 1.06 | S. cerevisiae deletion strains, locus YMR129W, active compounds read low 1.01 | S. cerevisiae deletion strains, locus YMR205C, strain PFK2, active compounds read low 1.03 | S. cerevisiae deletion strains, locus YMR223W, strain ubp8, active compounds read low 0.996 | S. cerevisiae deletion strains, locus YMR231W, strain pep5, active compounds read low 1.03 | S. cerevisiae deletion strains, locus YMR263W, strain SAP30, active compounds read low 1 | S. cerevisiae deletion strains, locus YMR307W, strain GAS1, active compounds read low 0.974 | S. cerevisiae deletion strains, locus YNL067W, strain RPL9B, active compounds read low 0.981 | S. cerevisiae deletion strains, locus YNL071W, strain lat1, active compounds read low 1.03 | S. cerevisiae deletion strains, locus YNL128W, strain TEP1, active compounds read low 0.991 | S. cerevisiae deletion strains, locus YNL153C, strain GIM3, active compounds read low 0.992 | S. cerevisiae deletion strains, locus YNL183C, strain NPR1, active compounds read low 0.917 | S. cerevisiae deletion strains, locus YNL209W, strain ssb2, active compounds read low 1.04 | S. cerevisiae deletion strains, locus YNL233W, strain BNI4, active compounds read low 0.977 | S. cerevisiae deletion strains, locus YNL248C, strain rpa49, active compounds read low 1.01 | S. cerevisiae deletion strains, locus YNL250W, strain rad50, active compounds read low 0.981 | S. cerevisiae deletion strains, locus YNL271C, strain bni1, active compounds read low 0.973 | S. cerevisiae deletion strains, locus YNL298W, strain CLA4, active compounds read low 0.968 | S. cerevisiae deletion strains, locus YNL307C, strain MCK1, active compounds read low 0.99 | S. cerevisiae deletion strains, locus YNL322C, strain KRE1 (second series), active compounds read low 1.05 | S. cerevisiae deletion strains, locus YNL322C, strain KRE1, active compounds read low 0.998 | S. cerevisiae deletion strains, locus YNR049C, strain mso1, active compounds read low 1.03 | S. cerevisiae deletion strains, locus YNR052C, strain pop2, active compounds read low 0.982 | S. cerevisiae deletion strains, locus YOL006C, strain TOP1, active compounds read low 0.921 | S. cerevisiae deletion strains, locus YOL012C, strain htz1 0.945 | S. cerevisiae deletion strains, locus YOL147C, strain pex11, active compounds read low 0.974 | S. cerevisiae deletion strains, locus YOR001W, strain rrp6, active compounds read low 1.02 | S. cerevisiae deletion strains, locus YOR061W, strain CKA2, active compounds read low 0.97 | S. cerevisiae deletion strains, locus YOR069W, strain VPS5, active compounds read low 0.995 | S. cerevisiae deletion strains, locus YOR070C, strain gyp1, active compounds read low 1.03 | S. cerevisiae deletion strains, locus YOR080W, strain dia2, active compounds read low 1.04 | S. cerevisiae deletion strains, locus YOR083W, strain WHI5, active compounds read low 0.979 | S. cerevisiae deletion strains, locus YOR106W, strain vam3, active compounds read low 1.04 | S. cerevisiae deletion strains, locus YOR136W, strain idh2, active compounds read low 0.98 | S. cerevisiae deletion strains, locus YOR144C, strain elg1, active compounds read low 0.962 | S. cerevisiae deletion strains, locus YOR184W, strain ser1, active compounds read low 0.97 | S. cerevisiae deletion strains, locus YOR231W, strain MKK1, active compounds read low 1.01 | S. cerevisiae deletion strains, locus YOR265W, strain rbl2, active compounds read low 1.03 | S. cerevisiae deletion strains, locus YOR270C, strain vph1, active compounds read low 1.14 | S. cerevisiae deletion strains, locus YOR290C, strain snf2, active compounds read low 1.02 | S. cerevisiae deletion strains, locus YOR316C, strain cot1, active compounds read low 0.975 | S. cerevisiae deletion strains, locus YPL051W, strain arl3, active compounds read low 1.02 | S. cerevisiae deletion strains, locus YPL055C, strain LGE1, active compounds read low 1 | S. cerevisiae deletion strains, locus YPL078C, strain atp4, active compounds read low 1.03 | S. cerevisiae deletion strains, locus YPL106C, strain sse1, active compounds read low 1.06 | S. cerevisiae deletion strains, locus YPL240C, strain hsp82, active compounds read low 1.02 | S. cerevisiae deletion strains, locus YPL241C, strain CIN2, active compounds read low 0.994 | S. cerevisiae deletion strains, locus YPL256C, strain CLN2, active compounds read low 0.982 | S. cerevisiae deletion strains, locus YPR119W, strain clb2, active compounds read low 0.972 | S. cerevisiae deletion strains, locus YPR141C, strain kar3, active compounds read low 0.979 | S. cerevisiae deletion strains, locus YPR163C, strain tif3, active compounds read low 0.966 | S. cerevisiae deletion strains, locus YPR167C, strain met16, active compounds read low 0.976 | S. cerevisiae deletion strains, strain wtn01, active compounds read low 0.963 | S. cerevisiae strains, strain wild type, active compounds read low 0.994
